{"source": "PubChem BioAssay AID1852", "about": "(Sanford-Burnham Center for Chemical Genomics, 2009)", "note": "Hit rate of the full screen: of about 2,500 compounds, about 1,100 (44%) were called active. So high a share suggests a set chosen from earlier hits. The list shows a part of the results. Unmarked numbers belong to inactive results.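 How the source made its calls: active means inhibition above 50% at 4 µM in the single-point screen; inactive means inhibition of 50% or less.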", "data": [{"assay": "blockers of TNF-a NF-kB luciferase induction – cell-based, HEK293T NF-kB-Luc, luminescence, selectivity assay for NOD1/NOD2 signaling inhibitor project, primary screen (AID 1852)", "conditions": "TNF-a induced, 14 h, at 4 µM, active compounds read high", "values": [{"compound": "C/C(=N\\NC(=O)c1ccc(-c2ccccc2)cc1)C1C(=O)c2ccccc2C1=O", "inhibition": "93.6% (active)"}, {"compound": "O=C(NCC1CCN(Cc2ccc(Cl)cc2)CC1)C1CCCN(c2ncnc3c2nc2n3CCCCC2)C1", "note": "(stereo unspecified)", "inhibition": "57.9% (active)"}, {"compound": "O=C(Nc1nnc(C2CC2)s1)c1cccc(S(=O)(=O)N2CCc3ccccc32)c1", "inhibition": "9.3%"}, {"compound": "Oc1ccc(/C=N/Nc2nc(-c3ccccc3F)nc3ccccc23)c(O)c1", "inhibition": "68.2% (active)"}, {"compound": "Cc1ccc(Cc2c(C)c(C#N)c3[nH]c4ccccc4n3c2=O)cc1", "inhibition": "74.6% (active)"}, {"compound": "O=C(Nc1ccc(F)cc1)Nc1ccc(N2CCCC2)c(S(=O)(=O)Nc2ccccc2Cl)c1", "inhibition": "35.1%"}, {"compound": "C=CCN(CC=C)C(=S)NC(=O)c1ccc(-c2ccccc2)cc1", "inhibition": "104% (active)"}, {"compound": "CCOC(=O)/C=C/C(=O)Nc1ccc(S(=O)(=O)Nc2c(C)cc(C)cc2C)cc1", "inhibition": "25.7%"}, {"compound": "O=S1(=O)C=C(Sc2nnc(-c3ccccc3)o2)c2ccccc21", "inhibition": "70.6% (active)"}, {"compound": "CCN1CCN(S(=O)(=O)c2ccc(Cl)c(C(=O)Nc3cc(Cl)ccc3N3CCOCC3)c2)CC1", "inhibition": "28.9%"}, {"compound": "COc1ccc(/C=C/C(=O)C2CC2)cc1Cn1nc(C)c([N+](=O)[O-])c1C", "inhibition": "36.6%"}, {"compound": "COc1cc2ncnc(NCCc3ccccc3)c2cc1OC", "inhibition": "4.6%"}, {"compound": "Cc1ccccc1OCc1nc2ccccc2c(=O)n1/N=C/c1cn[nH]c1-c1ccc(Br)cc1", "inhibition": "3.5%"}, {"compound": "Cc1cc(NC(=S)NC(=O)/C=C/c2ccc(S(=O)(=O)N3CCOCC3)cc2)ccc1Br", "inhibition": "-18.3%"}, {"compound": "C=CC[n+]1c(/C=C2\\C=Cc3cc(C)ccc3N2CC)ccc2ccccc21", "inhibition": "74.1% (active)"}, {"compound": "CC1=C(C(=O)OCc2ccc3c(c2)OCO3)C(c2ccc(Cl)cc2)NC(=O)N1", "note": "(stereo unspecified)", "inhibition": "102% (active)"}, {"compound": "COc1ccc(NC(=O)c2cc(N3C(=O)C4C5CCC(C5)C4C3=O)ccc2Cl)c(OC)c1", "note": "(stereo unspecified)", "inhibition": "30.6%"}, {"compound": "Cc1cc(Cl)c(S(=O)(=O)N2CCN(c3ccc(F)cc3)CC2)cc1OCC(=O)NC1CCCCC1", "inhibition": "69.7% (active)"}, {"compound": "C=CCn1c(O)c(N=NC(=S)Nc2ccc(OC)c(Cl)c2)c2ccccc21", "inhibition": "-34.6%"}, {"compound": "Cc1ccc(NC(=O)CSc2ncnc3ccccc23)cc1S(=O)(=O)N1CCCCC1", "inhibition": "57.7% (active)"}, {"compound": "O=c1oc2ccccc2c(Nc2ccc(F)cc2)c1[N+](=O)[O-]", "inhibition": "-32.2%"}, {"compound": "Cc1ccccc1NC(=O)C1CCN(c2cc(-c3ccccc3)nc3ncnn23)CC1", "inhibition": "46%"}, {"compound": "CC1Cc2ccccc2N1C(=S)NC(=O)c1cccc(Br)c1", "note": "(stereo unspecified)", "inhibition": "103% (active)"}, {"compound": "COc1ccc(NC(=O)Nc2nnc(-c3ccncc3)s2)cc1", "inhibition": "30%"}, {"compound": "Cc1ccc(Nc2nc3nonc3[nH]c2=O)cc1Cl", "inhibition": "-23%"}, {"compound": "Cc1cc(Cl)c(S(=O)(=O)N2CCSCC2)cc1OCC(=O)NC1CCCCC1", "inhibition": "44.2%"}]}]}
